Where a chain is given by its changes, count along the chain named. Names and notes keep the numbering of the source.

Assay [1] deals with NR5A2 wild type;histone octamer (Homo sapiens;, UniProt O00482;C0HKE1;Q6ZWY9;P84244;P62806 1-541;2-130;2-126;2-136;2-103, |). As to the kind of experiment: SeEN-seq (EMSA of nucleosome library followed by sequencing); 0.8 uM human NR5A2; 20 mM Tris-HCl pH 7.5, 120 mM NaCl, 1 mM MgCl2, 10 uM ZnCl2, 1 mM DTT, 100 ug/ml BSA, room temperature, 30 min; 0.1 uM nucleosome library; high values mean tight binding. For orientation: In EMSA bound probe runs differently from free probe, usually more slowly.

The target in assay [2] is mouse Nr5a2 wild type;histone octamer (Mus musculus;, UniProt P45448;C0HKE1;Q6ZWY9;P84244;P62806 1-560;2-130;2-126;2-136;2-103, |). The experiment in a line: SeEN-seq (EMSA of nucleosome library followed by sequencing); 1.2 uM mouse Nr5a2; 20 mM Tris-HCl pH 7.5, 120 mM NaCl, 1 mM MgCl2, 10 uM ZnCl2, 1 mM DTT, 100 ug/ml BSA, room temperature, 30 min; 0.1 uM nucleosome library; high values mean tight binding.

B1: 23 (nucleosome)
DNA 1: ATCCTGGAGAATCCCGGTGCCGAGGTCAAGGCCATGGTCGTAGACAGCTCTAGCACCGCTTAAACGCACGTACGCGCTGTCCCCCGCGTTTTAACCGCCAAGGGGATTACTCCCTAGTCTCCAGGCACGTGTCAGATATATACATCCTGTGAT
DNA 2: ATCACAGGATGTATATATCTGACACGTGCCTGGAGACTAGGGAGTAATCCCCTTGGCGGTTAAAACGCGGGGGACAGCGCGTACGTGCGTTTAAGCGGTGCTAGAGCTGTCTACGACCATGGCCTTGACCTCGGCACCGGGATTCTCCAGGAT
modifications: reconstituted with mouse histones H2A, H2B, H3.3 and H4
On to B1, for which the binding signal in assay [1] is 1.81 log2 enrichment (bound/unbound, relative to Widom 601); in assay [2] it was 2.16 log2 enrichment (bound/unbound, relative to Widom 601).

B2: 24 (nucleosome)
DNA 1: B1 DNA 1 with T26C, C27T, A28C, G30A, C32G, A34C, T35A
DNA 2: B1 DNA 2 with A119T, T120G, G122C, C124T, T126G, G127A, A128G
modifications: reconstituted with mouse histones H2A, H2B, H3.3 and H4
On to B2, for which the binding signal in assay [1] was 0.706 log2 enrichment (bound/unbound, relative to Widom 601); in assay [2], 0.642 log2 enrichment (bound/unbound, relative to Widom 601).

B3: 134 (nucleosome)
DNA 1: ATCCTGGAGAATCCCGGTGCCGAGGCCGCTCAATTGGTCGTAGACAGCTCTAGCACCGCTTAAACGCACGTACGCGCTGTCCCCCGCGTTTTAACCGCCAAGGGGATTACTCCCTAGTCTCCAGGCACGTGTCAGATCAAGGCCACCTGTGAT
DNA 2: ATCACAGGTGGCCTTGATCTGACACGTGCCTGGAGACTAGGGAGTAATCCCCTTGGCGGTTAAAACGCGGGGGACAGCGCGTACGTGCGTTTAAGCGGTGCTAGAGCTGTCTACGACCAATTGAGCGGCCTCGGCACCGGGATTCTCCAGGAT
modifications: reconstituted with mouse histones H2A, H2B, H3.3 and H4
As to B3, the binding signal is 5.2 log2 enrichment (bound/unbound, relative to Widom 601) in assay [1] and 3.67 log2 enrichment (bound/unbound, relative to Widom 601) in assay [2].

B4: 17 (nucleosome)
DNA 1: B3 DNA 1 with C20T, G22A, G28A, C138A, A139T, G141T, G142A, C144A, A145T
DNA 2: B1 DNA 2 with T120A, G121T, G122T, C123G, C124A, T125G, A128G, C132T, G134A
modifications: reconstituted with mouse histones H2A, H2B, H3.3 and H4
For B4, the binding signal in assay [1] is 1.96 log2 enrichment (bound/unbound, relative to Widom 601); in assay [2] it was 1.98 log2 enrichment (bound/unbound, relative to Widom 601).

B5: 139 (nucleosome)
DNA 1: B3 DNA 1 with C138A, A139T, G141T, G142T, C144A, C146G, C147G, T148C, G149C, T150A
DNA 2: B3 DNA 2 with A4T, C5G, A6G, G7C, G8C, G10T, C12A, C13A, T15A, G16T
modifications: reconstituted with mouse histones H2A, H2B, H3.3 and H4
In the case of B5, the binding signal in assay [1] was 8.13 log2 enrichment (bound/unbound, relative to Widom 601); in assay [2] it was 5.56 log2 enrichment (bound/unbound, relative to Widom 601).

B6: 137 (nucleosome)
DNA 1: B3 DNA 1 with C138A, A139T, A140T, G141C, G142A, C143A, C144G, A145G, T148A
DNA 2: B3 DNA 2 with A6T, T9C, G10C, G11T, C12T, C13G, T14A, T15A, G16T
modifications: reconstituted with mouse histones H2A, H2B, H3.3 and H4
With B6, the binding signal is 6.9 log2 enrichment (bound/unbound, relative to Widom 601) in assay [1] and 5.78 log2 enrichment (bound/unbound, relative to Widom 601) in assay [2].

B7: 135 (nucleosome)
DNA 1: B3 DNA 1 with C138T, A139C, G141A, C143G, A145C, C146A
DNA 2: B3 DNA 2 with G8T, T9G, G11C, C13T, T15G, G16A
modifications: reconstituted with mouse histones H2A, H2B, H3.3 and H4
Take B7: the binding signal in assay [1] is 7.68 log2 enrichment (bound/unbound, relative to Widom 601); in assay [2] it was 5.73 log2 enrichment (bound/unbound, relative to Widom 601).

B8: 138 (nucleosome)
DNA 1: B3 DNA 1 with C138A, A139T, G141T, G142C, C143A, C144A, A145G, C146G, T148C, G149A
DNA 2: B3 DNA 2 with C5T, A6G, G8C, T9C, G10T, G11T, C12G, C13A, T15A, G16T
modifications: reconstituted with mouse histones H2A, H2B, H3.3 and H4
Regarding B8, the binding signal in assay [1] was 7.13 log2 enrichment (bound/unbound, relative to Widom 601); in assay [2] it was 5.66 log2 enrichment (bound/unbound, relative to Widom 601).

B9: 3 (nucleosome)
DNA 1: ATCCTTCAAGGCCACGGTGCCGAGGCCGCTCAATTGGTCGTAGACAGCTCTAGCACCGCTTAAACGCACGTACGCGCTGTCCCCCGCGTTTTAACCGCCAAGGGGATTACTCCCTAGTCTCCAGGCACGTGTCAGATATATACATCCTGTGAT
DNA 2: ATCACAGGATGTATATATCTGACACGTGCCTGGAGACTAGGGAGTAATCCCCTTGGCGGTTAAAACGCGGGGGACAGCGCGTACGTGCGTTTAAGCGGTGCTAGAGCTGTCTACGACCAATTGAGCGGCCTCGGCACCGTGGCCTTGAAGGAT
modifications: reconstituted with mouse histones H2A, H2B, H3.3 and H4
With B9, the binding signal in assay [1] is 6.62 log2 enrichment (bound/unbound, relative to Widom 601); in assay [2] it was 5.04 log2 enrichment (bound/unbound, relative to Widom 601).

B10: 16 (nucleosome)
DNA 1: ATCCTGGAGAATCCCGGTTCAAGGCCAGCTCAATTGGTCGTAGACAGCTCTAGCACCGCTTAAACGCACGTACGCGCTGTCCCCCGCGTTTTAACCGCCAAGGGGATTACTCCCTAGTCTCCAGGCACGTGTCAGATATATACATCCTGTGAT
DNA 2: ATCACAGGATGTATATATCTGACACGTGCCTGGAGACTAGGGAGTAATCCCCTTGGCGGTTAAAACGCGGGGGACAGCGCGTACGTGCGTTTAAGCGGTGCTAGAGCTGTCTACGACCAATTGAGCTGGCCTTGAACCGGGATTCTCCAGGAT
modifications: reconstituted with mouse histones H2A, H2B, H3.3 and H4
On to B10, for which the binding signal is 1.52 log2 enrichment (bound/unbound, relative to Widom 601) in assay [1] and 1.81 log2 enrichment (bound/unbound, relative to Widom 601) in assay [2].

B11: 18 (nucleosome)
DNA 1: B1 DNA 1 with C21T, G22C, G24A, T26G, A28C, G30T, G31C, C32A, C33A, A34T
DNA 2: B10 DNA 2 with G125T, C126G, T127G, G128C, G129C, C130T, C131T, T132G, T133A, A135C
modifications: reconstituted with mouse histones H2A, H2B, H3.3 and H4
Take B11: the binding signal in assay [1] was 1.7 log2 enrichment (bound/unbound, relative to Widom 601); in assay [2], 2.1 log2 enrichment (bound/unbound, relative to Widom 601).

B12: 20 (nucleosome)
DNA 1: B10 DNA 1 with T19G, A21C, A22G, G23T, G24C, C25A, C26A, A27G, T30C, C31A
DNA 2: B10 DNA 2 with G123T, A124G, T127C, G128T, G129T, C130G, C131A, T132C, T133G, A135C
modifications: reconstituted with mouse histones H2A, H2B, H3.3 and H4
In the case of B12, the binding signal is 1.09 log2 enrichment (bound/unbound, relative to Widom 601) in assay [1] and 1.09 log2 enrichment (bound/unbound, relative to Widom 601) in assay [2].

B13: 19 (nucleosome)
DNA 1: B10 DNA 1 with T19G, A21C, A22T, G23C, G24A, C25A, C26G, A27G, G28C, T30A
DNA 2: B10 DNA 2 with A124T, C126G, T127C, G128C, G129T, C130T, C131G, T132A, T133G, A135C
modifications: reconstituted with mouse histones H2A, H2B, H3.3 and H4
As for B13, the binding signal in assay [1] is 1.35 log2 enrichment (bound/unbound, relative to Widom 601); in assay [2] it was 1.28 log2 enrichment (bound/unbound, relative to Widom 601).

B14: 22 (nucleosome)
DNA 1: B1 DNA 1 with G25T, T26C, C27A, A29G, G31C, C33A, A34T
DNA 2: B1 DNA 2 with T120A, G121T, C123G, T125C, G127T, A128G, C129A
modifications: reconstituted with mouse histones H2A, H2B, H3.3 and H4
In the case of B14, the binding signal in assay [1] is 1.02 log2 enrichment (bound/unbound, relative to Widom 601); in assay [2], 0.698 log2 enrichment (bound/unbound, relative to Widom 601).

B15: 21 (nucleosome)
DNA 1: B10 DNA 1 with T19G, A21C, A22G, G23A, G24T, C26A, C29G, T30C
DNA 2: B10 DNA 2 with A124G, G125C, G128T, C130A, C131T, T132C, T133G, A135C
modifications: reconstituted with mouse histones H2A, H2B, H3.3 and H4
With B15, the binding signal is 1.08 log2 enrichment (bound/unbound, relative to Widom 601) in assay [1] and 1.08 log2 enrichment (bound/unbound, relative to Widom 601) in assay [2].

These data come from paper PMC11102866, “Nucleosome-bound NR5A2 structure reveals pioneer factor mechanism by DNA minor groove anchor competition”.
